The results in this text go back to PubChem BioAssay (NCATS).

Inconclusive results are not listed. Entries that show only a call come without a potency. The source made the active and inactive calls. Calls follow the shape of the dose curve; as a rule, active = well fitted inhibition curve with a large enough effect in the repeat runs; inconclusive = weak or mixed curves; inactive = no such curve, though single readings can be large or run the other way.

The target in the experiment is Cytochrome P450 3A4 (Homo sapiens) (UniProt P08684). Kind of experiment: Cytochrome P450 family 3 subfamily A member 4 (CYP3A4) small molecule antagonists: luciferase qHTS assay (AID 1645841). Also: nearly all actives have a fitted effect of over 45% in size. Conditions: P450-Glo CYP3A4 enzyme assay, luciferin luminescence; series mostly up to 57.4 µM. A digest of the protocol: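 Luminescent CYP3A4 activity readout: compounds plus enzyme-substrate mix 10 min at room temperature, reaction started with NADPH regenerating system for 1 h, stopped with detection reagent, read after 20 min. Ketoconazole served as control.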
Chain of Cytochrome P450 3A4 (Homo sapiens) (P08684 whole entry, looked up): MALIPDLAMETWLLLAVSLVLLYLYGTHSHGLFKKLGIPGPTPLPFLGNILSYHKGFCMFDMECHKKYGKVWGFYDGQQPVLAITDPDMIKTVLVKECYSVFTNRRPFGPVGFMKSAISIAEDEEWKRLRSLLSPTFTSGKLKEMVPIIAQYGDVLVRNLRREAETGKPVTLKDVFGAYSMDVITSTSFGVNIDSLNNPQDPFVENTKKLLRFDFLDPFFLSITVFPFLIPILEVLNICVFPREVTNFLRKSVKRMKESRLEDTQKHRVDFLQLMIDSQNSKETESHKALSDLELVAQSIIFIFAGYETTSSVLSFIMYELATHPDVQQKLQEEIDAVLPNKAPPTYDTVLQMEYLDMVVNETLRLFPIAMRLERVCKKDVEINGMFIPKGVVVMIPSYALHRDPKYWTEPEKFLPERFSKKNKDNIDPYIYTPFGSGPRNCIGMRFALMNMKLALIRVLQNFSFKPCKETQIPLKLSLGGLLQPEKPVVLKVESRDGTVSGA
For orientation: qHTS replaces the single test concentration by a dilution series.
Take `C[S+](=O)([O-])Nc1ccc(-c2ccc3nc(-c4cccc(OC(F)(F)F)c4)[nH]c3c2)cc1`: the Potency entry is “inactive”.
Turning to `CC(C)OCc1cc(CN2CCN(c3ccccc3)CC2)c(O)c2ncccc12`, the Potency entry was “inactive”.
The entry for `CN[C@H](CC(C)C)C(=O)N[C@H]1C(=O)N[C@@H](CC(N)=O)C(=O)N[C@H]2C(=O)N[C@H]3C(=O)N[C@H](C(=O)N[C@H](C(=O)O)c4cc(O)cc(O)c4-c4cc3ccc4O)[C@H](O)c3ccc(c(Cl)c3)Oc3cc2cc(c3O[C@@H]2OC(CO)[C@@H](O)[C@H](O)[C@@H]2O[C@H]2C[C@](C)(N)[C@H](O)[C@H](C)O2)Oc2ccc(cc2Cl)[C@H]1O` (stereo partly drawn) is “inactive”.
